Measured values from PubChem BioAssay (NCI).
The panel holds about 83,000 compounds, 20% with a hit somewhere; the sample as a whole holds those more often.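 The test compound was applied at a single concentration to cells in 96-well plates for 48 hours, and percent growth was recorded.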 Activity calls are given as the source filed them. Rule for the calls: active = growth percent below 10; inactive = the rest.

Experiments:
Assay in all cases: NCI-60 one-dose screen, 48 h (100 = growth as untreated, 0 = no growth, -100 = all killed)
Details in all cases: 10 µM unless noted
NCI-H23 lung = tested on: NCI-H23 lung
NCI-H226 lung = tested on: NCI-H226 lung
NCI-H322M lung = tested on: NCI-H322M lung
HOP-62 NSCLC = tested on: HOP-62 NSCLC
NCI-H460 lung = tested on: NCI-H460 lung
HOP-92 NSCLC = tested on: HOP-92 NSCLC
NCI-H522 lung = tested on: NCI-H522 lung
A549/ATCC NSCLC = tested on: A549/ATCC NSCLC
786-0 renal = tested on: 786-0 renal
COLO 205 colon = tested on: COLO 205 colon
DU-145 prostate = tested on: DU-145 prostate
K-562 leukemia = tested on: K-562 leukemia
MALME-3M melanoma = tested on: MALME-3M melanoma
MDA-MB-231 breast = tested on: MDA-MB-231 breast
RXF 393 renal = tested on: RXF 393 renal
SF-268 CNS = tested on: SF-268 CNS
SF-295 CNS = tested on: SF-295 CNS
SF-539 CNS = tested on: SF-539 CNS
UACC-257 melanoma = tested on: UACC-257 melanoma
M14 melanoma = tested on: M14 melanoma

Measured: growth

C[n+]1c2ccccc2nc2c(N)cc(N)cc21
active: MALME-3M melanoma 3.51%
inactive: NCI-H23 lung 71.9% | NCI-H226 lung 37.2% | NCI-H322M lung 71.2% | HOP-62 NSCLC 56.6% | NCI-H460 lung 86.6% | HOP-92 NSCLC 84.2% | NCI-H522 lung 52.2% | A549/ATCC NSCLC 82% | 786-0 renal 62.2% | COLO 205 colon 49.8% | DU-145 prostate 93.5% | K-562 leukemia 36.4% | MDA-MB-231 breast 87.3% | RXF 393 renal 112% | SF-268 CNS 24.8% | SF-295 CNS 89.5% | SF-539 CNS 48.6% | UACC-257 melanoma 92.8% | M14 melanoma 96%

CCN(CC)CCS(=O)(=O)CCNc1ccnc2cc(Cl)ccc12
inactive: NCI-H226 lung 30.1% | NCI-H322M lung 56.8% | HOP-62 NSCLC 22.5% | HOP-92 NSCLC 26.4% | A549/ATCC NSCLC 71.9% | 786-0 renal 10.2% | SF-295 CNS 25.9% | UACC-257 melanoma 59%
active: NCI-H23 lung -18.4% | NCI-H460 lung 2.87% | NCI-H522 lung -50.5% | COLO 205 colon -44.5% | DU-145 prostate -24% | K-562 leukemia 7.87% | MALME-3M melanoma 1.04% | MDA-MB-231 breast -2.95% | RXF 393 renal -17.2% | SF-268 CNS 4.55% | SF-539 CNS -2.68% | M14 melanoma -10.5%

C=C(C)[C@@H]1CC[C@]2(C(N)=O)CC[C@]3(C)[C@H](CC[C@@H]4[C@@]5(C)C/C(=C/c6cccnc6)C(=O)C(C)(C)[C@@H]5CC[C@]43C)[C@@H]12
inactive: NCI-H23 lung 18.9% [100 µM] | NCI-H322M lung 12.7% [100 µM] | HOP-92 NSCLC 16.8% [100 µM] | A549/ATCC NSCLC 14.2% [100 µM] | 786-0 renal 18.1% [100 µM] | DU-145 prostate 24.6% [100 µM] | SF-268 CNS 39.3% [100 µM] | UACC-257 melanoma 20.8% [100 µM] | M14 melanoma 15.7% [100 µM]
active: NCI-H226 lung 9.08% [100 µM] | HOP-62 NSCLC 3.06% [100 µM] | NCI-H460 lung -42.8% [100 µM] | NCI-H522 lung -16.8% [100 µM] | COLO 205 colon -23.6% [100 µM] | K-562 leukemia 6.74% [100 µM] | MALME-3M melanoma -19.7% [100 µM] | MDA-MB-231 breast 0.809% [100 µM] | RXF 393 renal -8.8% [100 µM] | SF-295 CNS 6.69% [100 µM] | SF-539 CNS -14.3% [100 µM]

O=[N+]([O-])c1ccc(O)c(-c2nc3ccccc3s2)c1
active: HOP-92 NSCLC -5.6%
inactive: NCI-H23 lung 47.3% | NCI-H226 lung 83.7% | NCI-H322M lung 90.7% | HOP-62 NSCLC 88.8% | NCI-H460 lung 63.2% | NCI-H522 lung 58.6% | A549/ATCC NSCLC 84.2% | 786-0 renal 73.8% | COLO 205 colon 103% | DU-145 prostate 86.8% | K-562 leukemia 52.7% | MALME-3M melanoma 44.7% | MDA-MB-231 breast 75.3% | RXF 393 renal 107% | SF-268 CNS 76.1% | SF-295 CNS 53.9% | SF-539 CNS 99% | UACC-257 melanoma 83.5% | M14 melanoma 83.2%

O=C(OCc1ccc2c(Cl)cc(Cl)c(O)c2n1)N1CCN(C(=O)c2cc3cc(F)ccc3[nH]2)CC1
active: NCI-H226 lung 2.12% | HOP-62 NSCLC 6.32% | NCI-H460 lung 1.07% | NCI-H522 lung -19.1% | DU-145 prostate -10.4% | SF-539 CNS -20.1% | M14 melanoma 7.85%
inactive: NCI-H23 lung 26.3% | NCI-H322M lung 33.5% | HOP-92 NSCLC 39.2% | A549/ATCC NSCLC 13.6% | 786-0 renal 79.2% | COLO 205 colon 85.7% | K-562 leukemia 13.3% | MALME-3M melanoma 38.2% | MDA-MB-231 breast 28.2% | RXF 393 renal 16.4% | SF-268 CNS 31.1% | SF-295 CNS 25.1% | UACC-257 melanoma 25.1%

CC(C)=CC/C=C(/C)[C@H]1CC[C@]2(C)[C@@H]1CC[C@@H]1[C@@]3(C)CC/C(=N/O)C(C)(C)[C@@H]3CC[C@]12C
inactive: NCI-H23 lung 47.5% [100 µM] | NCI-H226 lung 59.7% [100 µM] | NCI-H322M lung 77.3% [100 µM] | HOP-62 NSCLC 74.2% [100 µM] | NCI-H460 lung 40.5% [100 µM] | HOP-92 NSCLC 53.1% [100 µM] | NCI-H522 lung 21.3% [100 µM] | A549/ATCC NSCLC 54.9% [100 µM] | 786-0 renal 58.7% [100 µM] | COLO 205 colon 65.8% [100 µM] | DU-145 prostate 73.7% [100 µM] | K-562 leukemia 33.9% [100 µM] | MALME-3M melanoma 81% [100 µM] | MDA-MB-231 breast 50.5% [100 µM] | RXF 393 renal 61.3% [100 µM] | SF-268 CNS 72% [100 µM] | SF-295 CNS 64.2% [100 µM] | SF-539 CNS 64% [100 µM] | UACC-257 melanoma 59.5% [100 µM] | M14 melanoma 61.1% [100 µM]

CCCOc1ccc(-c2nc(-c3ccc(N)cc3)cs2)cc1
inactive: NCI-H23 lung 96.8% | NCI-H226 lung 111% | NCI-H322M lung 103% | HOP-62 NSCLC 107% | NCI-H460 lung 98% | HOP-92 NSCLC 94.4% | NCI-H522 lung 89.3% | A549/ATCC NSCLC 93.5% | 786-0 renal 87.1% | COLO 205 colon 143% | DU-145 prostate 133% | K-562 leukemia 85.3% | MALME-3M melanoma 116% | MDA-MB-231 breast 99% | RXF 393 renal 99.5% | SF-268 CNS 133% | SF-295 CNS 89.3% | SF-539 CNS 103% | UACC-257 melanoma 111% | M14 melanoma 111%
